Results filed as inconclusive are left out. Where a call stands in place of a potency, no number is given. The source made the active and inactive calls. The call rests on the fitted dose curve; in most records, active means well fitted activation curve with a large enough effect in the repeat runs; inconclusive means weak or mixed curves; inactive means flat fitted curve, though single readings scatter.

This experiment in a line: A CellTox Green Cytotoxicity Assay to monitor cytotoxicity in HEK293 cells - 24 hour (AID 1224875). Further: nearly all actives have a fitted effect of over 45% in size. The settings on record: CellTox Green fluorescence; series mostly up to 76.8 µM; activity change: at the top concentration. The source says:
National Center for Advancing Translational Sciences [NCATS]
NIH Chemical Genomics Center [NCGC]
U.S. Environmental Protection Agency [EPA]
National Institutes of Environmental Health Sciences [NIEHS]
National Toxicology Program [NTP]
Cell-based models are critical for drug discovery. Determining the natural cytotoxic effects resulting from test compounds is an essential research activity. A CellTox Green Cytotoxicity Assay to monitor cytotoxicity in real time of continues cell culture during 40 hours of the compound treatment was used to screen Tox21 10K library compounds in Hek293 cells. CellTox Green Cytotoxicity Assay is a nonlytic, homogeneous, biofluorescent method to measure cytotoxicity in cell culture after experimental manipulation. The assay system uses a proprietary asymmetric cyanine dye that is excluded from viable cells but preferentially stains the dead cell's DNA. […] Viable cells produce no appreciable increases in fluorescence. Therefore, the fluorescence signal produced by the binding interaction with dead cell DNA is proportional to cytotoxicity.
The mixture of Hek293 cell suspension and reagents were dispensed at 600cells/6 ul/well in 1536-well tissue culture treated black solid bottom plates using a Multidrop dispenser. After the assay plates were incubated at a 37 C/5% CO2 incubator for 5 hours, 23 nL of compounds dissolved in DMSO, positive and negative controls was transferred to the assay plate by a pintool work station. The plates were incubated at 37 C for 40 hours. The fluorescence intensity were measured at 0h, 8h, 16h, 24h, 32h and 40h time points using ViewLux plate reader during compound treatment.
For the compound `NC(=O)N/N=C/c1ccc([N+](=O)[O-])o1`, the Potency entry is “inactive”.

For the compound `COCC(C)N` (stereo not given), the Potency result is “inactive”.

For `COC(=O)c1ccc(O)cc1`, the Potency result is “inactive”.

`COc1ccc(O)cc1`: the Potency entry was “inactive”.

For the compound `CCN1CCCC1=O`, the Potency result was “inactive”.

Take `CC(C)(C)CC(C)(C)c1ccc(O)c(-n2nc3ccccc3n2)c1`: the Potency result is “inactive”.

As for `CCCCCCCCOc1ccc(C(=O)c2ccccc2)c(O)c1`, the Potency entry is “inactive”.

Regarding `CC(O)COc1ccccc1` (stereo not given), the Potency result was “inactive”.

Consider `O=C(O)CCCCC1CCSS1` (stereo not given), for which the Potency entry was “inactive”.

On to `CCN(CC)CCOC(=O)c1ccc(N)cc1`, for which the Potency result was “inactive”.

For the compound `C=C(C)C(N)=O`, the Potency entry is “inactive”.

`CCCCC/C(C=O)=C\c1ccccc1`: the Potency result was “inactive”.

On to `CC(=O)OC/C=C(C)/C=C/C=C(C)/C=C/C1=C(C)CCCC1(C)C`, for which the Potency result is “inactive”.

In the case of `O=C(OCc1ccccc1)c1ccccc1`, the Potency result is “inactive”.

In the case of `CCCCCCCC(=O)OCC(O)CO` (stereo not given), the Potency result is “inactive”.

`C[C@]12CC[C@@H]3c4ccc(O)cc4CC[C@H]3[C@@H]1CCC2=O`: the “activity change” value is 2.3% [at 35.3 µM, hits give high values] (inactive).

Regarding `NC(=O)c1ccc([N+](=O)[O-])cc1Cl`, the Potency entry is “inactive”.

In the case of `CN(C)C=O`, the Potency result is “inactive”.

In the case of `CC(C)CC(C)CC(O)CC(C)C` (stereo not given), the Potency result is “inactive”.

Turning to `Cc1c(N(C)C)c(=O)n(-c2ccccc2)n1C`, the Potency entry was “inactive”.

With `OC[C@@H](O)[C@@H](O)[C@H](O)[C@H](O)CO`, the Potency result was “inactive”.

As for `COC(=O)c1ccc(C=O)cc1`, the Potency result was “inactive”.

Take `CC(C)Cc1ccc(C(C)C(=O)O)cc1` (stereo not given): the Potency result was “inactive”.

As for `Cn1cnc2c1c(=O)[nH]c(=O)n2C`, the Potency result was “inactive”.

In the case of `C1CNCCN1`, the Potency result was “inactive”.

As to `COc1cc(O)c(C(=O)c2ccccc2)cc1S(=O)(=O)O`, the Potency entry was “inactive”.

With `Nc1cccc(N)c1`, the Potency result was “inactive”.

For the compound `COc1ccccc1O`, the Potency entry is “inactive”.

Turning to `C/C=C/c1ccc(O)c(OC)c1`, the Potency entry is “inactive”.

For the compound `Nc1ccc(N=Nc2ccccc2)c(N)n1`, the Potency entry is “inactive”.

In the case of `COCCOCCOC`, the Potency entry was “inactive”.

With `OCCCc1ccccc1`, the Potency result is “inactive”.

As for `CCCCOCCOCCOC(C)=O`, the Potency entry was “inactive”.

For the compound `CCCCCCCCCCCCCCCCCC(=O)OCC(O)CO` (stereo not given), the Potency entry is “inactive”.

In the case of `CC(=O)Oc1ccccc1C(=O)O`, the Potency entry was “inactive”.

For the compound `CC1(C)O[C@@H]2[C@@H](CO[C@@]3(COS(N)(=O)=O)OC(C)(C)O[C@@H]23)O1`, the Potency entry is “inactive”.

`O=C(O)Cc1cccc2ccccc12`: the Potency entry is “inactive”.

Consider `COc1ccc(C(=O)c2ccccc2)c(O)c1`, for which the Potency result was “inactive”.

Turning to `O=c1cc[nH]c(=O)[nH]1`, the Potency entry is “inactive”.

In the case of `CCOCCO`, the Potency entry is “inactive”.

Values taken from PubChem BioAssay (Tox21).
